Values joined by “and” are separate entries in the source; they are usually repeats but may differ in a detail not shown here. Identical values can stand only once. Inconclusive results are not listed. Some compounds were tested as several samples or in several runs, with calls that do not always agree. Active and inactive are the calls of the source. Unless noted, calls follow the shape of the dose curve; as a rule, active = well fitted curve in the direction sought with a large enough effect; inconclusive = small, poorly fitted or top-dose-only effect, or another doubt; inactive = no such curve, though single readings can be large; an effect the other way counts as inactive or inconclusive.
Legend:
[1] = test system: Es-2; test: Primary qHTS to identify gynecologic anti-cancer compounds using libraries of approved drugs and bioactive compounds (AID 1345084); conditions: Gynecologic cancer cell panel viability, ATPlite luminescence, 48 h; series mostly up to 57.5 µM; also: nearly all actives have a fitted effect of over 55% in size; also: potency is read from the fitted curve at half-maximal effect; as to activity change, negative = cytotoxicity: % is scaled to controls: 0 for no effect and ±100 for the full control effect
Outline: (§1)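 Luminescence from the ATPlite ATP-monitoring reagent indicates viable cell number; lower signal means cytotoxicity. Cells received compound 16 h after seeding and were exposed for 48 h across five concentrations.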

[2] = test system: HeLa; test: as above; conditions: Gynecologic cancer cell panel viability, ATPlite luminescence, 48 h; series mostly up to 57.5 µM
Outline: as §1

[3] = test system: Hek293T; test: as above; conditions: Gynecologic cancer cell panel viability, ATPlite luminescence, 48 h, control line for the selectivity index; series mostly up to 57.5 µM
Outline: as §1

[4] = test system: JEG-3; test: as above; conditions: Gynecologic cancer cell panel viability, ATPlite luminescence, 48 h; series mostly up to 57.5 µM
Outline: as §1

[5] = test system: OV90; test: as above; conditions: Gynecologic cancer cell panel viability, ATPlite luminescence, 48 h; series mostly up to 57.5 µM
Outline: as §1

[6] = test system: PA-1; test: as above; conditions: Gynecologic cancer cell panel viability, ATPlite luminescence, 48 h; series mostly up to 57.5 µM
Outline: as §1

[7] = test system: SKOV3; test: as above; conditions: Gynecologic cancer cell panel viability, ATPlite luminescence, 48 h; series mostly up to 57.5 µM
Outline: as §1

[8] = test system: Tov-21-G; test: as above; conditions: Gynecologic cancer cell panel viability, ATPlite luminescence, 48 h; series mostly up to 57.5 µM
Outline: as §1

[9] = test system: Tov112D; test: as above; conditions: Gynecologic cancer cell panel viability, ATPlite luminescence, 48 h; series mostly up to 57.5 µM
Outline: as §1

[10] = Drug repurposing screens with cells derived from glioblastoma tumor samples (AID 1345199); conditions: GBM patient neurospheres viability, ATP luminescence, 48 h; also: nearly all actives have a fitted effect of over 40% in size; also: potency is read from the fitted curve at half-maximal effect; as to activity, negative = cell killing: % is scaled to controls: 0 for no effect and ±100 for the full control effect
Outline: (§2)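 Primary testing used CD133+ neurospheres from four GBM patients, seven concentrations, 48 h exposure and ATP-based viability; confirmation added three slower-growing patient lines.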

[11] = test system: astro; test: as above; conditions: viability, ATP luminescence, 48 h; series mostly up to 45.9 µM
Outline: as §2

[12] = biological target: Nuclear receptor subfamily 1 group I member 2 (Rattus norvegicus) (UniProt Q9R1A7); test: qHTS assay for small molecule activators of the rat pregnane X receptor (rPXR) signaling pathway (AID 651751; call rule not given here; also: 0% is about no effect); conditions: rPXR reporter cells, luciferase (One-Glo), 24 h
Sequence of Nuclear receptor subfamily 1 group I member 2 (Rattus norvegicus) (Q9R1A7 whole entry, looked up): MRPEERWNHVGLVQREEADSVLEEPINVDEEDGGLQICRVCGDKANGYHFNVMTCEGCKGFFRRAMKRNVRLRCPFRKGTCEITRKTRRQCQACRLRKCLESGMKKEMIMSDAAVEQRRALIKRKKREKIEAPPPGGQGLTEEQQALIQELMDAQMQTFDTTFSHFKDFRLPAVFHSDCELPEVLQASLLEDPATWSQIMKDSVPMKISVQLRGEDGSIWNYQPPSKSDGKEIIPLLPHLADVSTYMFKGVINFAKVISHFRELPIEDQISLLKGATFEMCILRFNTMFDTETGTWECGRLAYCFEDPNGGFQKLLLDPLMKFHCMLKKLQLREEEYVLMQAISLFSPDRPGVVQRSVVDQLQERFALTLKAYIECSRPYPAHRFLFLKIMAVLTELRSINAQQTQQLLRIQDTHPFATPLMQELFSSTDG

[13] = at 45.9 µM (top of the series), tumour line B
[14] = at 45.9 µM (top of the series), tumour line D
[15] = at 46.1 µM (top of the series), tumour line C
[16] = at 46 µM (top of the series), tumour line A
[17] = at 20 µM (top of the series), tumour line C
[18] = at 21.2 µM (top of the series), tumour line B
[19] = at 21.2 µM (top of the series), tumour line D

CC(=O)O[C@H]1C(=O)[C@@]2(C)C([C@H](OC(=O)c3ccccc3)[C@]3(O)C[C@H](OC(=O)[C@H](O)[C@@H](NC(=O)c4ccccc4)c4ccccc4)C(C)=C1C3(C)C)[C@]1(OC(C)=O)CO[C@@H]1C[C@@H]2O (stereo partly drawn)
active: Potency [1] 0.282 µM | Potency [2] 0.0794 µM
inactive: Potency [3] | Potency [4] | Potency [5]

C=CCc1cc(OC)c(O)c(C(=O)NCCO)c1
inactive: Potency [1] | Potency [2] | Potency [3] | Potency [4] | Potency [5] | Potency [6] | Potency [7] | Potency [8] | Potency [9] | activity, negative = cell killing [10, 13] -18.2% | activity, negative = cell killing [10, 14] -1.66% | activity, negative = cell killing [10, 15] 2.37% | Potency [11]

Nc1cccc2c1CN(C1CCC(=O)NC1=O)C2=O (stereo not drawn)
inactive: Potency [1] | Potency [2] | Potency [3] | Potency [4] | Potency [5] | Potency [6] | Potency [7] | Potency [8] | Potency [9] | activity, negative = cell killing [10, 13] -18.6% | activity, negative = cell killing [10, 14] -1.35% | activity, negative = cell killing [10, 16] -28.8% | activity, negative = cell killing [10, 15] -29.8% | Potency [11]

Cc1cc2c(s1)Nc1ccccc1N=C2N1CCN(C)CC1
inactive: Potency [1] | Potency [2] | Potency [3] | Potency [4] | Potency [5] | Potency [6] | Potency [7] | Potency [8] | Potency [9] | activity, negative = cell killing [10, 13] -20.2% | activity, negative = cell killing [10, 14] -20.6% | activity, negative = cell killing [10, 15] -6.39% | Potency [11]
active: Potency ([10]; tumour line A) 12.6 µM

CCN(CCO)CCCC(C)Nc1ccnc2cc(Cl)ccc12 (stereo not drawn)
active: Potency ([10]; tumour line A) 11.2 µM
inactive: activity change, negative = cytotoxicity [1] -1.37% [at 6.55 µM] and -0.815% [at 6.55 µM] | activity change, negative = cytotoxicity [2] 2.67% [at 6.55 µM] and -11.2% [at 6.55 µM] | activity change, negative = cytotoxicity [3] 9.38% [at 6.55 µM] and 2.44% [at 6.55 µM] | activity change, negative = cytotoxicity [4] -0.0768% [at 6.55 µM] and 4.75% [at 6.55 µM] | activity change, negative = cytotoxicity [5] -3.69% [at 6.55 µM] | activity change, negative = cytotoxicity [6] 16.5% [at 6.55 µM] and 2.35% [at 6.55 µM] | activity change, negative = cytotoxicity [7] -2.72% [at 6.55 µM] and 0.445% [at 6.55 µM] | activity change, negative = cytotoxicity [8] 2.96% [at 6.55 µM] and -2.5% [at 6.55 µM] | activity change, negative = cytotoxicity [9] 10.4% [at 6.55 µM] and 2.64% [at 6.55 µM] | activity, negative = cell killing [10, 13] -10.8% | activity, negative = cell killing [10, 14] -19.9% | activity, negative = cell killing [10, 15] 3.19% | Potency [11]

Cc1cc2cc3c(C)cc(=O)oc3c(C)c2o1
inactive: Potency [1] | Potency [2] | Potency [3] | Potency [4] | Potency [5] | Potency [6] | Potency [7] | Potency [8] | Potency [9] | activity, negative = cell killing [10, 17] -6.21% | activity, negative = cell killing [10, 18] -13.8% | activity, negative = cell killing [10, 19] -30.4% | Potency [11]

Clc1ccc(C(Cn2ccnc2)OCc2c(Cl)cccc2Cl)c(Cl)c1 (stereo not drawn)
inactive: Potency [1] | Potency [2] | Potency [3] | Potency [4] | Potency [5] | Potency [6] | Potency [7] | Potency [8] | Potency [9] | activity, negative = cell killing [10, 17] -9.14%
active: Potency ([10]; tumour line A) 7.94 µM | Potency ([10]; tumour line D) 7.08 µM

COc1ccc2cc([C@H](C)C(=O)O)ccc2c1
inactive: Potency [1] | Potency [2] | Potency [3] | Potency [4] | Potency [5] | Potency [6] | Potency [7] | Potency [8] | Potency [9] | activity, negative = cell killing [10, 17] -12.8% | activity, negative = cell killing [10, 18] -16.1% | activity, negative = cell killing [10, 19] -8.68% | Potency [11]

COc1cc(OC)c(C(=O)CCCN2CCCC2)c(OC)c1
inactive: Potency [1] | Potency [2] | Potency [3] | Potency [4] | Potency [5] | Potency [6] | Potency [7] | Potency [8] | Potency [9] | activity, negative = cell killing [10, 17] 0.201% | activity, negative = cell killing [10, 18] -11.8% | activity, negative = cell killing [10, 19] -17.1% | activity, negative = cell killing ([10]; at 21.3 µM (top of the series), tumour line A) -24.2% | Potency [11]

COC(=O)C1=C(C)NC(C)=C(C(=O)OC(C)C)C1c1cccc2nonc12 (stereo not drawn)
inactive: Potency [1] | Potency [2] | Potency [3] | Potency [4] | Potency [5] | Potency [6] | Potency [7] | Potency [8] | Potency [9] | activity, negative = cell killing [10, 17] -16.7% | activity, negative = cell killing [10, 18] -11.5% | activity, negative = cell killing [10, 19] -1.17% | Potency [11]

CC1=C(C(=O)O)N2C(=O)[C@@H](NC(=O)[C@H](N)C3=CCC=CC3)[C@H]2SC1
inactive: Potency [1] | Potency [2] | Potency [3] | Potency [4] | Potency [5] | Potency [6] | Potency [7] | Potency [8] | Potency [9] | activity, negative = cell killing [10, 13] -8.4% | activity, negative = cell killing [10, 14] -14.2% | activity, negative = cell killing [10, 15] -3.66% | Potency [11]

CC(C)c1nc(CN(C)C(=O)N[C@H](C(=O)N[C@@H](Cc2ccccc2)C[C@H](O)[C@H](Cc2ccccc2)NC(=O)OCc2cncs2)C(C)C)cs1
inactive: Potency [1] | Potency [2] | Potency [3] | Potency [4] | Potency [5] | Potency [6] | Potency [7] | Potency [8] | Potency [9] | activity, negative = cell killing [10, 13] -7.95% and -4.95% | activity, negative = cell killing [10, 14] -23.9% and -23.8% | activity, negative = cell killing [10, 15] -26.2% and -16% | Potency [11]
active: Potency ([10]; tumour line A) 17.8 µM

Cc1ccc(C)c(OCCCC(C)(C)C(=O)O)c1
inactive: Potency [1] | Potency [2] | Potency [3] | Potency [4] | Potency [5] | Potency [6] | Potency [7] | Potency [8] | Potency [9] | activity, negative = cell killing [10, 13] -12.7% | activity, negative = cell killing [10, 14] -0.928% | activity, negative = cell killing [10, 16] -17.6% | activity, negative = cell killing [10, 15] -8.64% | Potency [11] | max response [12] -0.498% and -3.12%

CC1Cc2ccccc2N1NC(=O)c1ccc(Cl)c(S(N)(=O)=O)c1 (stereo not drawn)
inactive: Potency [1] | Potency [2] | Potency [3] | Potency [4] | Potency [5] | Potency [6] | Potency [7] | Potency [8] | Potency [9] | activity, negative = cell killing [10, 17] 27.9% | activity, negative = cell killing [10, 18] -2.89% | activity, negative = cell killing [10, 19] 1.12% | activity, negative = cell killing [10, 13] 9.62% | activity, negative = cell killing [10, 14] -0.642% | activity, negative = cell killing [10, 15] 0.368% | Potency [11]
